Data: PubChem BioAssay (NCI)
About 79,000 compounds went through this panel and 15% of them were active in at least one assay; those are over-represented in the sample as a whole. A number with no mark means an inactive call. Activity calls are given as the source filed them. Rule as the data show it: active = growth inhibition above about 70%; inactive = the rest.

Assay: NCI Yeast Anticancer Drug Screen. Data for the mlh1 rad18 strain (AID 175)
Conditions: S. cerevisiae mlh1 rad18 strain growth inhibition; at 50.0 µM (retest, dose inferred, filed as 5.0); hits give high values
In short: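 Test agents were incubated with a yeast strain of defined genotype (DNA damage repair defect). Inhibition of growth was derived by comparison with vehicle-exposed cultures.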

Compound	growth inhibition
COc1ccc(Cc2nc3ccccc3s2)cc1OC	99% (active)
CN(NC(=O)c1cccs1)C1=NCCCN1	55%
Cc1cccc2c1C(=O)N(CC[P+](c1ccccc1)(c1ccccc1)c1ccccc1)C2=O	86% (active)
CCc1cc2c(cc1O)CC[C@@H]1[C@@H]2CC[C@]2(C)[C@@H](O)CC[C@@H]12	97% (active)
C[n+]1c2ccc(Cl)cc2nc2cc(-c3ccccc3)ccc21	98% (active)
CCCCCN=Cc1c(O)c(O)c(C(C)C)c2cc(C)c(-c3c(C)cc4c(C(C)C)c(O)c(O)c(C=NCCCCC)c4c3O)c(O)c12	25%
CCOC1(c2ccccc2)c2ccccc2S(=O)(=O)N1C (stereo not given)	11%
CCN(CC)CCNc1ccc(C)c2sc3ccc(OC)cc3c(=O)c12	98% (active)
Cc1nc2c(cnn2-c2ccccc2)c(=O)o1	-108%
O=S(=O)(c1ccc(NC(=S)NCc2ccncc2)cc1)N1CCCCC1	-8%
Nc1nn2c(C(Br)Br)cc(C(Br)Br)nc2c1[N+](=O)[O-]	100% (active)
O=C1C=CC(=O)N1c1ccccc1 (tested in a mixture with another compound)	22%
O=C(O)CCSc1ncnc2nc[nH]c12	-1%
COc1cccc(=O)cc1	94% (active)
CCN(CC)CCCC(=O)Nc1cc(OC)cc2cccnc12	-1%
COc1ccc(C2SCC(=O)N2c2ccc(-c3ccc(-n4c(-c5ccccc5)nc5ccccc5c4=O)cc3)cc2)cc1 (stereo not given)	68%
CC(=O)OC(C#N)CC(C)(C)/[N+]([O-])=[N+](\[O-])C(C)(C)CC(C#N)OC(C)=O (stereo not given)	80% (active)
ICCCCCCCCCC[n+]1ccc2ccccc2c1	96% (active)
CCCCCc1[nH]nc(C(=O)OC)c1N=NN1CCOCC1	99% (active)
Clc1ccc(C(c2ccc(Cl)cc2)c2cncnc2)cc1	97% (active)

Compound	growth inhibition
CC1=C(C(=O)Nc2cccc(Cl)c2)C(c2ccc([N+](=O)[O-])cc2)C(C(=O)Nc2cccc(Cl)c2)=C(C)N1	51%
NC1=NC(c2ccccc2)CC(c2cc(Cl)cc(Br)c2O)=N1 (stereo not given)	46%
CC(NNC(=S)NCc1ccccc1)c1cc2ccccc2cn1 (stereo not given)	93% (active)
C=CCOC(=O)CC(O)C(=O)OCC=C (stereo not given)	13%
OC(C(=Nc1ccccc1)c1ccccc1)c1ccccc1 (stereo not given)	99% (active)
C=CC1(NC(=O)c2ccccc2)CCC(C(C)(C)C)CC1 (stereo not given)	93% (active)
O=C(Nc1ccccc1-c1nn(CN2CCNCC2)c(=S)n(CN2CCNCC2)c1=O)C(F)(F)F	14%
CCN(CC)CCOc1c(I)cc(I)cc1I	99% (active)
CCN(CC)CC(O)c1ccnc2c(O)cccc12 (stereo not given)	20%
O=[N+]([O-])c1ccc(-c2nc(/C=N/N3CCCCC3)cs2)o1	64%
O=C(CCn1[nH]c(=O)c(Cl)c(Cl)c1=O)NNc1ccc([N+](=O)[O-])cc1[N+](=O)[O-]	17%
COc1ccc(-c2c(CO)cc(OC)c(OC)c2OC)c(CO)c1	41%
C(=C\c1cnnc2ccccc12)/c1ccco1	40%
CCCCCCCCNc1ccc(Cl)cc1	97% (active)
Cc1ccc2ccc(C(Nc3ccccc3)c3ccncc3)c(O)c2n1 (stereo not given)	92% (active)
c1ccc(C2=NOC3(c4ccccc4)SC4CCCCC4CN23)cc1 (stereo not given)	98% (active)
COc1ccc(C(=O)Nc2ccccc2[N+](=O)[O-])cc1	0%
CC(=O)CC(C)=NCCN=C(C)CC(C)=O.[Pd]	74% (active)
Cc1cc2oc3c(ccc(=O)n3C)c(=O)c2c(C)c1Cl	48%
CCCOc1ccc(/C=N/NC(N)=S)cc1	75% (active)

Same assay, conditions: S. cerevisiae mlh1 rad18 strain growth inhibition; at 50.0 µM; hits give high values

Compound	growth inhibition
COc1ccc(Cc2nc3ccccc3s2)cc1OC	91.8% (active)
CN(NC(=O)c1cccs1)C1=NCCCN1	-20.7%
Cc1cccc2c1C(=O)N(CC[P+](c1ccccc1)(c1ccccc1)c1ccccc1)C2=O	67.9%
CCc1cc2c(cc1O)CC[C@@H]1[C@@H]2CC[C@]2(C)[C@@H](O)CC[C@@H]12	85.2% (active)
C[n+]1c2ccc(Cl)cc2nc2cc(-c3ccccc3)ccc21	98.6% (active)
CCCCCN=Cc1c(O)c(O)c(C(C)C)c2cc(C)c(-c3c(C)cc4c(C(C)C)c(O)c(O)c(C=NCCCCC)c4c3O)c(O)c12	68.5%
CCOC1(c2ccccc2)c2ccccc2S(=O)(=O)N1C (stereo not given)	9%
CCN(CC)CCNc1ccc(C)c2sc3ccc(OC)cc3c(=O)c12	93% (active)
Cc1nc2c(cnn2-c2ccccc2)c(=O)o1	50.6%
O=S(=O)(c1ccc(NC(=S)NCc2ccncc2)cc1)N1CCCCC1	6.9%
Nc1nn2c(C(Br)Br)cc(C(Br)Br)nc2c1[N+](=O)[O-]	99.5% (active)
O=C1C=CC(=O)N1c1ccccc1 (tested in a mixture with another compound)	77.2% (active)
O=C(O)CCSc1ncnc2nc[nH]c12	-13.9%
COc1cccc(=O)cc1	76.4% (active)
CCN(CC)CCCC(=O)Nc1cc(OC)cc2cccnc12	13.4%
COc1ccc(C2SCC(=O)N2c2ccc(-c3ccc(-n4c(-c5ccccc5)nc5ccccc5c4=O)cc3)cc2)cc1 (stereo not given)	58.1%
CC(=O)OC(C#N)CC(C)(C)/[N+]([O-])=[N+](\[O-])C(C)(C)CC(C#N)OC(C)=O (stereo not given)	80% (active)
ICCCCCCCCCC[n+]1ccc2ccccc2c1	90.5% (active)
CCCCCc1[nH]nc(C(=O)OC)c1N=NN1CCOCC1	99.5% (active)
Clc1ccc(C(c2ccc(Cl)cc2)c2cncnc2)cc1	86.8% (active)

Compound	growth inhibition
CC1=C(C(=O)Nc2cccc(Cl)c2)C(c2ccc([N+](=O)[O-])cc2)C(C(=O)Nc2cccc(Cl)c2)=C(C)N1	61.8%
NC1=NC(c2ccccc2)CC(c2cc(Cl)cc(Br)c2O)=N1 (stereo not given)	28.9%
CC(NNC(=S)NCc1ccccc1)c1cc2ccccc2cn1 (stereo not given)	89.7% (active)
C=CCOC(=O)CC(O)C(=O)OCC=C (stereo not given)	-2.45%
OC(C(=Nc1ccccc1)c1ccccc1)c1ccccc1 (stereo not given)	99.1% (active)
C=CC1(NC(=O)c2ccccc2)CCC(C(C)(C)C)CC1 (stereo not given)	40.4%
O=C(Nc1ccccc1-c1nn(CN2CCNCC2)c(=S)n(CN2CCNCC2)c1=O)C(F)(F)F	38.6%
CCN(CC)CCOc1c(I)cc(I)cc1I	99.2% (active)
CCN(CC)CC(O)c1ccnc2c(O)cccc12 (stereo not given)	51.9%
O=[N+]([O-])c1ccc(-c2nc(/C=N/N3CCCCC3)cs2)o1	66.5%
O=C(CCn1[nH]c(=O)c(Cl)c(Cl)c1=O)NNc1ccc([N+](=O)[O-])cc1[N+](=O)[O-]	88.2% (active)
COc1ccc(-c2c(CO)cc(OC)c(OC)c2OC)c(CO)c1	99% (active)
C(=C\c1cnnc2ccccc12)/c1ccco1	39.8%
CCCCCCCCNc1ccc(Cl)cc1	98% (active)
Cc1ccc2ccc(C(Nc3ccccc3)c3ccncc3)c(O)c2n1 (stereo not given)	89% (active)
c1ccc(C2=NOC3(c4ccccc4)SC4CCCCC4CN23)cc1 (stereo not given)	90.1% (active)
COc1ccc(C(=O)Nc2ccccc2[N+](=O)[O-])cc1	16.2%
CC(=O)CC(C)=NCCN=C(C)CC(C)=O.[Pd]	83.7% (active)
Cc1cc2oc3c(ccc(=O)n3C)c(=O)c2c(C)c1Cl	17.9%
CCCOc1ccc(/C=N/NC(N)=S)cc1	67.3%
